Screening results: PubChem BioAssay, National Center for Advancing Translational Sciences (NCATS)
ELG1 DNA repair: ELG1-dependent DNA repair inhibition; Potency, µM (doses to about 46.1 µM), most hits filed as inhibitors; HEK293T ELG1-luciferase reporter, luminescence, 16 h; DNA damage induced by 5-fluorouridine; 2.3% of 330,000 active; also: nearly all actives have a fitted effect of over 55% in size
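Overnight (16 hr) co-exposure of 2,000 cells/well to 5-fluorouridine and compound at 37 °C preceded detection. Luciferase was quantified via ONE-Glo luminescence; loss of signal denotes inhibition.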
RORg inh: blocks mouse ROR gamma transcriptional activity | Drosophila S2 Gal4-RORgamma UAS-luciferase reporter, 20 h | Potency, µM (doses to about 53.6 µM), most hits filed as inhibitors | 5.4% of 310,000 active | AID 2551; also: nearly all actives have a fitted effect of over 60% in size
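ROR gamma transcriptional activity was tracked as Gal4-UAS luciferase output in stably transfected Drosophila Schneider cells, with compound added 1 hr before 700 uM copper sulfate induction and a 20 hr ambient-temperature incubation.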
12-LOX inh: inhibitors of human 12S-lipoxygenase ALOX12; P18054; purified 12hLO, xylenol orange hydroperoxide absorbance; Potency, µM (doses to about 108 µM), actives largely listed as inhibitors; 1.1% of 580,000 active
Target sequence (P18054 whole entry, looked up): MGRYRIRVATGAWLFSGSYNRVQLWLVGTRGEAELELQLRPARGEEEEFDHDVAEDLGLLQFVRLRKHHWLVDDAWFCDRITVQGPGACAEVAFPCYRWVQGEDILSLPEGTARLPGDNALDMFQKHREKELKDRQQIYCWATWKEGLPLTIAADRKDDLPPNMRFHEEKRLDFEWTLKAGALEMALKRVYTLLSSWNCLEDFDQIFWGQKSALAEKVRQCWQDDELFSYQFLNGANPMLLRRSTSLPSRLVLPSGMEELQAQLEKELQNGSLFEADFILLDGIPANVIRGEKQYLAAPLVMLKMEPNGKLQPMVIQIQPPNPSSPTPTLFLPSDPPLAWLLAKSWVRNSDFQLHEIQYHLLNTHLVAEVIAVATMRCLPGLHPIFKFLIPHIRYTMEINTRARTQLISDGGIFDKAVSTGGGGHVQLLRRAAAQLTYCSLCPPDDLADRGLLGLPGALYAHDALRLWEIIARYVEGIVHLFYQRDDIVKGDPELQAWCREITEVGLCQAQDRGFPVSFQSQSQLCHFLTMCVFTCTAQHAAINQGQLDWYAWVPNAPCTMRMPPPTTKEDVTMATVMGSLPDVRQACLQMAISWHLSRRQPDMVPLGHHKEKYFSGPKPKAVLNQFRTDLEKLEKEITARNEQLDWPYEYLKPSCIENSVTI
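Purified human 12hLO at 150 nM in 25 mM Hepes, 0.01% Triton X-100, pH 7.0, preincubated 15 min at room temperature with compound. Reaction started with 40 uM arachidonic acid, 30 min at room temperature. Hydroperoxide measured by Fe-xylenol orange, 573/405 nm absorbance ratio.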
DT40 TDP1 no CPT: qHTS for Inhibitors of human tyrosyl-DNA phosphodiesterase 1 (TDP1): qHTS in cells in absence of CPT; DT40 Tdp1-/- hTDP1 cells, no CPT, ATP luminescence, 48 h; Potency, µM (top dose mostly 46.2 µM), usual class: inhibitors; 15% of 420,000 active; also: nearly all actives have a fitted effect of over 55% in size
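Stably hTDP1-transfected Tdp1-null chicken DT40 cells were treated with library compounds minus camptothecin and grown for at least 48 hr at 37 °C, after which cellular ATP was quantified by luminescence.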
Gal4-VP16 FLuc: counter-screen for ROR gamma inhibitors: Gal4-VP16 reporter; Drosophila S2 Gal4-VP16 UAS-luciferase, luminescence, 20 h; Potency, µM (titrated, usually from 53.6 µM), usual class: inhibitors; 3.5% of 310,000 active; AID 2546;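 also: Gal4-VP16 expression switched on by copper sulfate through the metallothionein promoter; nearly all actives have a fitted effect of over 50% in size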
TDP1 cell CPT: growth inhibition of DT40 Tdp1-/-;hTDP1 cells with camptothecin (screen for TDP1 inhibitors) | chicken DT40 Tdp1-/-;hTDP1 cells + 20 nM CPT, ATP luminescence, 48 h | Potency, µM (top dose mostly 46.2 µM), most hits filed as inhibitors | 12% of 420,000 active | AID 686979; also: nearly all actives have a fitted effect of over 55% in size
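Chicken DT40 Tdp1-/- cells complemented with human TDP1, 400 cells/well, exposed to compounds plus 20 nM camptothecin for at least 48 h at 37 C; viability read as ATP content by CellTiter-Glo luminescence.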
Hits are given with their value; n = inactive; u = inconclusive; x = no result given; [ ] = dose if it differs, or a comment. Most compounds without a hit are left out; they make up all but 15% or so of the library. Calls follow the shape of the dose curve; as a rule, active = well fitted curve in the direction sought with a large enough effect; inconclusive = small, poorly fitted or top-dose-only effect, or another doubt; inactive = no such curve, though single readings can be large; an effect the other way counts as inactive or inconclusive.

SMILES | ELG1 DNA repair | RORg inh | 12-LOX inh | DT40 TDP1 no CPT | Gal4-VP16 FLuc | TDP1 cell CPT
N#Cc1nc(C2CC2)oc1N1CCN(C(=O)c2ccc(F)c(F)c2)CC1 | x | x | n | x | x | x
Cc1ccccc1Nc1nc(-c2cccnc2)nc2ccccc12 | u | u | n | 20.6µM | n | u
CO[C@@H]1[C@@H](O[C@@H]2O[C@H](C)[C@@H](O[C@H]3C[C@@](C)(O)[C@@H](OC(=O)CC(C)C)[C@H](C)O3)[C@H](N(C)C)[C@H]2O)[C@@H](CC=O)C[C@@H](C)C(=O)/C=C/C2OC2C[C@@H](C)OC(=O)C[C@H]1OC(C)=O (some centres undefined) | x | x | x | 3.3µM | x | 3.8µM
O=Cc1ccccc1-c1ccccc1F | x | x | n[12.5 µM] | x | x | x
Cc1cccc(S(=O)(=O)NC2CCCCCCC2)c1 | u | n | n | u | n | 20.6µM
O=C(NC1CC1)c1ccc2c(c1)N(Cc1ccc(Cl)cc1)CCS2 | n | n | n | u | n | u
CCC1CN2CCc3cc(OC)c(OC)cc3C2CC1CC1c2cc(OC)c(OC)cc2CCN1C(=O)C(Cc1c[nH]c2ccccc12)NC(=O)OC(C)(C)C (centres undefined) | x | x | n | 5.8µM | x | 6.51µM
Cc1ccc(-c2cc(-c3ccc4c(c3)NC(=O)CO4)nc3c2COc2ccc(C)cc2-3)cc1 | x | x | n | 2.1µM | x | u
CCc1nonc1NC(=O)c1oc2cc(C)c(C)cc2c1C | u | n | n | u | n | n
CC1=C(C(=O)OCc2ccccc2)C(c2ccc(Br)cc2)NC(=O)N1CCCCCC(=O)O (centres undefined) | x | x | n | n | x | n
CC(=O)N1CCc2cc(S(=O)(=O)NCCC(=O)N3CCN(Cc4ccccc4)CC3)ccc21 | u | n | n | 21µM | n | u
C/C(=N\NC(=O)C(=O)Nc1cccc(Cl)c1)c1ccncc1 | n | u | n | 7.3µM | 5.6µM | 12µM
CC1Sc2ccc(S(=O)(=O)CCC(=O)N(C)Cc3ccccc3)cc2NC1=O (centres undefined) | n | u | n | u | n | 18µM
Cc1cccc(N2CCN(C(=O)CCNS(=O)(=O)c3ccc4c(c3)CCN4C(=O)C3CC3)CC2)c1C | x | x | n | 18µM | x | 18µM
Cc1cccc(-c2nc3c(cnn3-c3ccccc3)c(=O)n2-c2ccc(Cl)cc2)c1 | x | x | n | 15µM | x | u
COC(=O)c1cc([N+](=O)[O-])c(-n2cncn2)c([N+](=O)[O-])c1 | n | n | n | 5.8µM | n | 5.8µM
COc1ccc(S(=O)(=O)N2CCCCC2)cc1NC(=O)c1ccc(C)cc1 | n | x | n | n | x | n
O=C(COC(=O)Cn1cnc2ccccc21)Nc1ccc(Cl)cc1C(F)(F)F | x | x | n | x | x | x
COc1ccc(F)c(CN(C)CC2CCCN(CCc3ccc(F)cc3)C2)c1 (centres undefined) | n | n | u | 16.4µM | n | u
C1CN(CC23CC4CC(CC(C4)C2)C3)CCO1 | n | n | n | 16µM | n | n
CC(=O)NCCNc1nc(-c2cccnc2)nc2ccccc12 | x | n | u | n | n | n
CCCn1c2ccccc2c2nnc(SCC(=O)Nc3cc(C)on3)nc21 | u | n | n | u | n | n
Nc1[nH]c(C(=O)c2ccccc2)c(-c2ccc(Br)cc2)c1C(=O)c1cccs1 | x | x | 40µM | u | x | n
O=C(NCc1ccncc1)c1ccc2ccccc2n1 | x | x | n | x | x | x
COCC(=O)N[C@H]1C[C@@H](CO)N(Cc2ccccn2)C1 | x | x | n | x | x | x
SMILES | ELG1 DNA repair | RORg inh | 12-LOX inh | DT40 TDP1 no CPT | Gal4-VP16 FLuc | TDP1 cell CPT
O=C(Cc1ccc(F)cc1)N1CCN(c2cc(C(F)(F)F)ncn2)CC1 | x | x | n | x | x | x
Cc1cccc(C)c1-n1nnnc1C(c1ccnc2ccccc12)N(CCN(C)C)Cc1ccccc1 (centres undefined) | x | x | n | u | x | u
Cc1cc(C)c(Cn2c3ccccc3c3cnn(CC(=O)N4CCCCC4)c(=O)c32)c(C)c1 | x | x | n | n | x | n
COc1cccc(/C=N/n2c(COc3ccccc3)n[nH]c2=S)c1 | n | 7.08µM | n | n | u | n
CC(=O)Nc1cccc(NC(=O)C(=O)NCCc2sc(-c3ccccc3)nc2C)c1 | x | x | u | 1.2µM | x | 1.5µM
CC(c1ccccc1F)n1cc(C(=O)NCCc2ccco2)nn1 (centres undefined) | n | n | n | 18µM | n | u
CS(=O)(=O)N1CCCC1c1noc(CCC(=O)NCC2CC2)n1 (centres undefined) | x | x | n | x | x | x
Cc1ccc(Cl)cc1N1CCN(C(=O)c2cc3c(=O)n(C)c4ccccc4c3n2C)CC1 | u | n | n | 16.4µM | n | 18.4µM
COc1cccc(C)c1NC(=O)c1cccc(CN2CCCC(C)C2)c1 (centres undefined) | x | x | n | x | x | x
